Shown are actives, neighbours in structure and some others; about 0.84% of the full set was active somewhere.
PPARg SRC-2 ag = PPARgamma-driven SRC-2 recruitment agonism. PPARgamma LBD-SRC-2 recruitment, biochemical. activation, % at 8 µM. 200,000 tested, 0.34% active; in the data active = activation above about 22%
Target sequence (P37231 whole entry, looked up, the tested form may be a part): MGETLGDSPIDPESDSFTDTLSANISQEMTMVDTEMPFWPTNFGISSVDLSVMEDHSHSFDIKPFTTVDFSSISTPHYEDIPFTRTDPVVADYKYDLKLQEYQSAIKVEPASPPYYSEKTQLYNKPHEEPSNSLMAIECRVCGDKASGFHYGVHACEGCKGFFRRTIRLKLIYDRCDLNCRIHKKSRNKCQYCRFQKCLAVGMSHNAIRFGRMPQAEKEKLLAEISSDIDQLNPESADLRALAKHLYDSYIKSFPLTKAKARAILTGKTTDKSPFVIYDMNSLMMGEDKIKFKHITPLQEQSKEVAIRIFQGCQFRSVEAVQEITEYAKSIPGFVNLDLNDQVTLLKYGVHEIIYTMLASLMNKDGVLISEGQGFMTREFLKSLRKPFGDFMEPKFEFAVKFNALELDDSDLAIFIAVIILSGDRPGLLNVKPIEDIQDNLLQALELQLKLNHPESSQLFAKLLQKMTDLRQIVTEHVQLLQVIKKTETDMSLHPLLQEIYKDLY
SRC3 TRFRET art = TR-FRET artefact, counter-screen to PPARgamma/SRC-3 agonist assay | PPARgamma/SRC-3 format; active compounds read high | TR-FRET ratio at 8 µM | 99,000 tested, 0.39% active | AID 1048
TR-FRET SRC-2 ct = counter-screen for PPARgamma SRC-2 recruitment agonists: TR-FRET artefact. active compounds read high. TR-FRET ratio at 8 µM. 200,000 tested, 0.4% active
SRC1 TRFRET art = TR-FRET artefact, counter-screen to PPARgamma/SRC-1 agonist assay; TR-FRET ratio at 8 µM; 99,000 tested, 0.34% active; AID 1051; TR-FRET detection artefact counter-screen, emission ratio; active compounds read high; in the data active = TR-FRET ratio above about 2300
PPARg SRC-3 ag = agonists of human PPARgamma SRC-3 coactivator recruitment; biochemical PPARgamma/SRC-3 coactivator recruitment assay; activation, % at 8 µM; 200,000 tested, 0.26% active; in the data active = activation above about 23%
PPARg SRC1 recr = PPARgamma-driven SRC-1 recruitment agonism | P37231 | 200,000 tested, 0.41% active | activation, % at 8 µM | PPARgamma-SRC-1 coactivator recruitment biochemical assay | AID 631; in the data active = activation above about 19%
A number is an active result; i = inactive; nt = no result given. Cut-off read from the data, not from the text of the source, unless noted: active = TR-FRET ratio above about 2000; inactive = the rest.

SMILES | PPARg SRC-2 ag | SRC3 TRFRET art | TR-FRET SRC-2 ct | SRC1 TRFRET art | PPARg SRC-3 ag | PPARg SRC1 recr
Oc1ccc(NCc2ccccc2OCc2ccccc2)cc1 | 29 | i | 2166 | i | i | i
CCOC(=O)c1ccc(NC2=CC(=O)CC(c3ccco3)C2)cc1 (stereo not drawn) | i | i | 2006 | i | i | i
COc1ccc(Cl)cc1C(=O)N1CCN(c2ccccn2)CC1 | i | nt | i | nt | i | i
COc1ccccc1NC(=O)CSc1c2c(nc3ccccc13)CCC2 | i | i | i | i | i | i
Nc1ccccc1C#CCCCCO | i | 2204 | i | i | i | i
CCCCN(CC)C(=O)c1ccc(-c2ccccc2)cc1 | i | i | i | i | i | i
Nc1ccc(S(=O)(=O)NC2(C(F)(F)F)NC(=O)N(c3ccccc3Cl)C2=O)cc1 (stereo not drawn) | i | i | i | i | i | i
CCOc1ccccc1NC(=O)CCN(c1ccc(C)cc1)S(=O)(=O)c1ccccc1 | i | i | i | i | i | i
COc1ccc2nc(C)cc(SCC(=O)Nc3c(C)cc(C)cc3C)c2c1 | i | nt | i | nt | i | 32
COc1ccc2nc(C)cc(SCC(=O)NNC(=O)COc3ccc(C)cc3)c2c1 | i | nt | i | nt | i | i
O=C(CSc1nnnn1Cc1ccccc1)NCCc1ccccc1 | i | i | i | i | i | i
COc1ccccc1NC(=O)COC(=O)/C=C/c1ccccc1[N+](=O)[O-] | i | i | i | i | i | i
Cc1cc(C)nc(N2CCC(C(=O)NCc3ccccc3)CC2)n1 | i | nt | i | nt | i | i
CCOC(=O)C1CCCN(S(=O)(=O)c2cc(Br)cc3c2N(C(=O)C2CC2)CC3)C1 (stereo not drawn) | i | i | i | i | i | 26
COC(=O)c1ccc(C(=O)OC)c(NC(=O)C(C)(C)C)c1 | i | i | i | 3181 | i | 46
COc1cccc(/C=N/Nc2ncnc3c2ncn3Cc2ccccc2)c1O | i | i | i | i | i | i
CN(c1ccc(C(=O)Nc2ccc3c(c2)OCCO3)cc1)S(C)(=O)=O | i | nt | i | nt | i | i
COc1ccc(C2(C)NC(=O)N(CC(=O)Nc3ccc(-c4nc5ccc(C)cc5s4)cc3)C2=O)cc1 (stereo not drawn) | i | 2403 | i | 2469 | i | i
CCOC(=O)c1sc(NC(=O)CSc2nnnn2-c2ccc(C)c(C)c2)nc1C | 156 | nt | 4861 | nt | i | i
CC1CC(C)(C)NC(=S)N1CCCC(=O)Nc1ccccc1F (stereo not drawn) | i | i | i | i | i | i
CN(C)S(=O)(=O)c1ccc(N2CCCC2)c(C(=O)Nc2nc3c(ccc4ccccc43)s2)c1 | i | 2179 | 2069 | i | i | i
Cc1cccc(-c2nnc(SCC#N)n2-c2cccc(Cl)c2)c1 | i | nt | i | nt | i | i
O=C(CCCn1c(=O)[nH]c2ccc(Br)cc2c1=O)NCc1ccc(Cl)cc1 | i | i | i | 3045 | i | 31
N#CC1=C(S)N(c2ccccc2)C(c2ccc(-c3cccc(Cl)c3)o2)NC1=O (stereo not drawn) | i | i | i | 2388 | i | i
CN1c2ccsc2/C(=N/NC(=O)c2c(F)cccc2F)CS1(=O)=O | i | nt | i | nt | i | i
SMILES | PPARg SRC-2 ag | SRC3 TRFRET art | TR-FRET SRC-2 ct | SRC1 TRFRET art | PPARg SRC-3 ag | PPARg SRC1 recr
Cc1ccc(NC(=O)CCSc2nnc3ccccn23)cc1 | i | nt | i | nt | i | i
O=C(COc1ccc(Cl)cc1)Nc1nc(-c2ccc(S(=O)(=O)N3CCOCC3)cc2)cs1 | i | nt | 2847 | nt | i | i
COc1ccc(C2CC(c3ccccc3)=NN2C(=O)COC(=O)c2cccc(S(=O)(=O)N(C)C)c2)cc1 (stereo not drawn) | i | 2064 | 2075 | 2411 | i | i
Cc1ccc2nc(-c3ccc(NC(=O)CCS(=O)(=O)c4ccccc4)cc3)sc2c1 | i | 2301 | i | i | i | i
Cc1ccccc1OCCn1c(=O)sc2ccccc21 | i | nt | i | nt | i | i
N#Cc1c2c(c(-c3ccccc3Cl)[nH]c1=S)CCCC2 | 44 | 2745 | 2762 | 3189 | i | 40
COc1ccc(/C=C\C(=O)NCc2ccc3c(c2)cc(C)n3C)cc1OC | i | 2112 | i | i | i | i
Cc1ccc([N+](=O)[O-])cc1N | i | i | i | i | i | i
CCCSc1ncnc2c1oc1ccccc12 | i | nt | i | nt | i | i
CC(C)N1CCN(Cc2ccc(Oc3ncccn3)cc2)CC1CCO (stereo not drawn) | i | i | i | i | i | 21
O=c1oc2ccccc2cc1-c1cn2ccccc2n1 | i | 3228 | i | i | 60 | i
O=c1c2c(-c3cccs3)csc2ncn1-c1ccc(Br)cc1 | i | nt | i | nt | i | i
CCOc1ccc2[nH]c(=O)c(C(c3nnnn3C3CCCCC3)N3CCN(CC)CC3)cc2c1 (stereo not drawn) | i | nt | i | nt | i | i
CCCCC(CC)Cn1c2nc3ccccc3nc2c2c(=N)oc(C)nc21 (stereo not drawn) | 48 | nt | 2312 | nt | i | i
O=C(Cc1c(O)c2ccccc2[nH]c1=O)NCc1ccc(F)cc1 | i | nt | i | nt | i | i
Cc1cc(=O)[nH]c2c1c(C)nn2C1CCCCC1 | i | nt | i | nt | i | i
OC1(c2ccc(Br)cc2)CN(c2ccccc2)C2=[N+]1CCS2 (stereo not drawn) | i | 2102 | i | i | i | i
COc1ccc(NC(=O)CSc2c3c(nc4cc(Cl)ccc24)CCCC3)cc1OC | i | i | i | i | i | i
CCN(CC)c1ccc(N=Cc2ccc(N(CC)CC)cc2O)cc1 | 27 | nt | i | nt | 41 | i
CCn1c(C)cc(/C=C2\NC(=O)N(CC(=O)Nc3ccc(F)cc3)C2=O)c1C | i | i | i | 2342 | i | i
O=C(COC(=O)c1cccc(S(=O)(=O)N2CCc3ccccc32)c1)Nc1ncc(Cl)cc1Cl | i | i | i | i | i | i
O=C(Nc1cc(S(=O)(=O)N2CCOCC2)ccc1N1CCCC1)c1ccc2c(c1)S(=O)(=O)c1ccccc1C2=O | i | i | 1978 | i | i | i
N#C/C(=C\c1cccc2ccccc12)c1nn(-c2ccccc2)c(N)c1C#N | i | nt | i | nt | i | 19
CCn1c(SCC(=O)c2c(N)n(C)c(=O)n(C)c2=O)nnc1-c1ccccc1 | i | i | i | i | i | i
Cc1ccc2cc(C#N)c(N3CCCN(C(=O)C4CCCO4)CC3)nc2c1 (stereo not drawn) | i | nt | i | nt | i | i
COC(=O)CCC(=O)c1oc2ccc(Br)cc2c1N | 24 | nt | i | nt | i | i
CCc1nc2ccccc2c(C(=O)OCC(=O)NCc2ccco2)c1C | i | nt | i | nt | i | i
COc1ccc(C(c2sc3nc(C)nn3c2O)N2CCC(C(N)=O)CC2)cc1OC (stereo not drawn) | i | i | i | i | i | i
CN1CCN(CC(=O)N/N=C/c2ccc(F)c(F)c2)CC1 | i | i | i | i | i | i

Assay outcomes: PubChem, The Scripps Research Institute Molecular Screening Center
